M1 antag = human M1 muscarinic receptor antagonists, primary screen, CHO-K1 cells, Fluo-8 calcium fluorescence, 1536-well; CHO-K1 hM1, ACh EC80 antagonist; inhibition, % at 3 µM; hit rate 1.3% among 360,000; AID 588852, 2011;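 active = percent inhibition above its own plate's cutoff, namely the mean of that plate's compound wells plus 3 SD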;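 note: peak over basal fluorescence ratio during 140 s after agonist addition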
Target sequence (P11229 whole entry, looked up): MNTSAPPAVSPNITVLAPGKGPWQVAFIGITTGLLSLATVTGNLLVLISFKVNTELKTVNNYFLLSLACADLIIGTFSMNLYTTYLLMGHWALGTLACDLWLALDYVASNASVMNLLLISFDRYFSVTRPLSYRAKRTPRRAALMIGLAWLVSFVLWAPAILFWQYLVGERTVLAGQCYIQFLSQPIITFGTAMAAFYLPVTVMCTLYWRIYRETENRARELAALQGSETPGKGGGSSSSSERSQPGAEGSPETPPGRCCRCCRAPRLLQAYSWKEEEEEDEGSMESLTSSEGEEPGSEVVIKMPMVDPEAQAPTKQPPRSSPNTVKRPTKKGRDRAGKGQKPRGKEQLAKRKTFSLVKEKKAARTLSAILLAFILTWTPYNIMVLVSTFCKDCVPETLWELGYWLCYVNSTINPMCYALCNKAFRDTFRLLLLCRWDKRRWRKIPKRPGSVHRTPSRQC
M1 PAM = human M1 muscarinic receptor positive allosteric modulators, primary screen, CHO-K1 cells, Fluo-8 calcium fluorescence, 1536-well | AID 588819, 2011 | Muscarinic acetylcholine receptor M1 (Homo sapiens), P11229 | hit rate 0.088% among 360,000 | CHO-K1 hM1, ACh EC20; 0% = ACh EC20, 100% = maximal ACh | activation, % at 3 µM; in the data active = activation above about 19%, passing the limit was not always enough
CHRM1 agonist = human M1 muscarinic receptor agonists, primary screen, Fluo-8 calcium fluorescence, CHO-K1 cells, HTS. hit rate 0.33% among 360,000. CHO-K1 hM1, agonist mode; 0% DMSO, 100% acetylcholine EC100. Muscarinic acetylcholine receptor M1 (Homo sapiens), P11229. AID 588814, 2011. activation, % at 3 µM;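 active = activation above the run's mean compound activation plus 3 SD, cut at about 16% in these data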;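 note: peak over basal fluorescence ratio within a 140 s kinetic read after compound addition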
CHO-K1 Ca PAM = nonselective calcium activators in parental CHO-K1 cells, primary screen, counter-screen for M1 PAM project, cell-based, Fluo-8 calcium fluorescence, full deck, 1536-well; activation, % at 3 µM; ATP EC20; 0% at ATP EC20, 100% at ATP max; hit rate 0.02% among 360,000;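 active = activation above the run cutoff, the mean activation of all test compounds plus 3 SD, cut at about 40% in these data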;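 note: peak over basal fluorescence ratio in a 140 s read after ATP addition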
CHO-K1 Ca antag = nonselective inhibitor or artifact in parental CHO-K1 cells; hit rate 0.6% among 360,000; ATP-induced calcium, Fluo-8 fluorescence; inhibition, % at 3 µM;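 active = inhibition above a per-plate cutoff, the plate's mean sample inhibition plus 3 SD, cut at about 24% in these data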
M1 ag parental = counter-screen for M1 agonists: effect in parental CHO-K1 cells; Fluo-8 calcium fluorescence; scaled to maximal ATP response, vehicle zero; activation, % at 3 µM; hit rate 0.48% among 360,000; AID 602248, 2012; in the data active = activation above about 15%;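 note: untransfected CHO-K1 host cells lacking M1 receptor as counterscreen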
Hits are given with their value; 0 = inactive. The list is not random: actives were taken first. Their share in the collection is about 2.3%.

SMILES	M1 antag	M1 PAM	CHRM1 agonist	CHO-K1 Ca PAM	CHO-K1 Ca antag	M1 ag parental
CCOC(=O)C1CCCN(C(=S)Nc2cccc(Cl)c2C)C1 (stereo not drawn)	57	0	68	0	0	0
CCOc1cccc2sc(N3CCN(C(=O)c4ccc5ncsc5c4)CC3)nc12	0	0	0	0	0	0
O=[N+]([O-])c1cccc(NC(=S)NCCc2ccccc2)c1	0	0	0	0	31	0
COc1ccc(Br)cc1CN(C)C(=O)CNC(=O)c1ccc2ccccc2c1	29	0	0	0	0	0
NC(=O)c1cccc(-c2cnc3c(Nc4cccc(OC(F)(F)C(F)F)c4)nccn23)c1	0	0	0	0	31	0
O=C(NCCN1C(=O)S/C(=C\c2ccccc2)C1=O)c1cc(S(=O)(=O)N2CCOCC2)c(Cl)cc1Cl	43	0	0	0	0	15
CCN(CC(=O)NCc1ccc(Cl)cc1)C(=O)c1cc(OC)cc(OC)c1	0	0	0	0	0	0
O=c1oc(C2(O)CCCCC2)cc2ccc(-c3ccc4[nH]ccc4c3)cc12	0	0	0	0	0	0
CCN(CC)CCNC(=O)C12CC3CC(C)(CC(C)(C3)C1)C2	40	0	0	0	0	0
Cc1cc(NC(=O)Nc2ccccc2F)ccc1Br	0	0	0	0	25	0
COc1ccccc1C(CNc1ncnc2sc(C)c(C)c12)N(C)C (stereo not drawn)	92	0	0	0	0	0
CC1CCN(CC(=O)Nc2cccc(C(=O)Nc3cccc(C(F)(F)F)c3)c2)CC1	0	0	0	0	0	0
CC(C)Cc1ccc(C(C)C(=O)Nc2nccs2)cc1 (stereo not drawn)	0	0	23.6	0	0	16.5
O=C(CCN1CCN(Cc2ccccc2)CC1)Nc1cccc(Br)c1	0	0	0	0	0	0
S=C(NCCc1ccncc1)Nc1cccc2ccccc12	0	0	0	0	26.6	0
COc1ccccc1CNS(=O)(=O)c1ccc(-n2cnnn2)c(OC)c1	0	0	0	0	0	0
CCN(CC)CCCNC(=O)CNC(=O)c1nn(-c2ccc(OC)cc2)c(=O)c2ccccc12	45.2	0	0	0	0	0
O=C(Nc1ccccc1)c1cc(C2CCCN(C(=O)CCc3ccccc3)C2)on1 (stereo not drawn)	0	0	0	0	0	0
O=C(Nc1nnc([C@H]2C[C@H](O)[C@@H](CO)O2)s1)c1cccc(Oc2ccccc2)c1	0	0	0	0	25	0
Cc1ccc([C@@H]2C[C@H]3[C@@H](CN2S(=O)(=O)c2ccc(C)cc2)C(=O)C[C@@H](c2ccccc2F)N3S(=O)(=O)c2ccc(C)cc2)cc1	0	0	0	0	0	0
Cc1ccc(SCCNC(=S)Nc2cc(C)cc(C)c2)cc1	0	0	0	0	0	0
CCNc1nc(NC(C)C)nc(N(C#N)Cc2ccccc2)n1	0	0	0	0	0	15.7
COc1ccc2cc(C(=O)N/N=C/c3sc4ccccc4c3O)ccc2c1	0	0	32.7	0	0	0
Cc1ccc(S(=O)(=O)n2cnc3ccccc32)cc1[N+](=O)[O-]	0	0	0	0	0	0
COc1ccc(N2C(=O)CC(N(CCc3ccccc3)C(=O)/C=C/C(=O)O)C2=O)cc1 (stereo not drawn)	0	0	0	0	0	0
SMILES	M1 antag	M1 PAM	CHRM1 agonist	CHO-K1 Ca PAM	CHO-K1 Ca antag	M1 ag parental
CCOC(=O)C1CCCN(C(=O)CSc2nnnn2C)C1 (stereo not drawn)	0	0	0	0	0	0
CCOC(=O)c1c(C)[nH]c(C(=O)CN2C(=O)NC(C)(C)C2=O)c1C	0	0	0	0	0	0
NC(=O)c1nsc(C(=O)N(Cc2ccco2)C(C(=O)NCc2ccc(F)cc2)c2ccc(O)cc2)c1N (stereo not drawn)	0	0	0	0	0	0
CC1=C(C(=O)N2CCOCC2)CC(CC(=O)NC2CCCC2)C(=O)N1Cc1ccc(F)cc1 (stereo not drawn)	0	0	0	0	0	0
O=C(CN1CCOCC1)N1c2ccccc2Sc2ccc(Cl)cc21	0	0	0	0	0	0
COC(=O)c1[nH]c2ccc(Cl)cc2c1NC(=O)CCN1CCN(C2CCCCC2)CC1	62	0	0	0	0	0
COc1ccc(/C=N/NC(=O)c2nc(-c3ccccc3)n(-c3ccccc3)n2)cc1OC	0	0	0	0	24.7	0
CCOC(=O)Nc1ccc2c(c1)N(C(=O)C(C)N1CCCC1)c1ccccc1CC2 (stereo not drawn)	91	0	0	0	0	0
O=C(NNC(=O)c1ccncc1)Nc1ccc(N=Nc2ccccc2)cc1	0	0	18.4	0	0	0
CCN(CC(=O)Nc1ccc(OC)cc1)C(=O)CSCc1c(C)noc1C	0	0	0	0	0	0
COc1ccc(-c2nc3c4ccccc4ccn3c2Cc2ccsc2)cc1OC	0	0	0	0	23.7	0
COc1ccc(S(=O)(=O)N2CCCCCC2)cc1C(=O)N(C)Cc1ccc(F)cc1	0	25	0	0	0	0
COc1ccc(Cl)cc1C(=O)n1cnc2ccccc21	0	0	0	0	0	0
COc1ccc(C2=NOC(Cn3nc(C(=O)NCc4ccc(C)cc4)cc3-c3ccccc3)C2)cc1 (stereo not drawn)	0	0	0	0	0	0
CCc1cc(=O)[nH]c(SCC(=O)Nc2ccc3c(c2)OCCO3)n1	0	0	0	0	0	0
O=C(Cn1c2ccccc2c(=O)c2cc([N+](=O)[O-])ccc21)Nc1ccccc1Cl	0	0	0	0	0	15
O=C(C1=C(O)C(=O)N(c2nccs2)C1c1ccccc1)c1cc2ccccc2o1 (stereo not drawn)	0	0	0	0	0	24
CC(OC(=O)CNC(=O)c1ccc2ccccc2c1)C(=O)NC1CCCCC1C (stereo not drawn)	0	0	0	0	0	18
C/C(N)=C(/C#N)C(=O)CSc1nc2ccccc2c(=O)n1-c1ccc(C)c(Cl)c1	0	0	0	0	0	0
CCOc1ccc(NS(=O)(=O)c2cc(C(=O)N3CCN(c4ccccc4O)CC3)ccc2Cl)cc1	0	0	0	0	0	0
C=C1C(=O)[C@]23C[C@H]1CC[C@H]2[C@]1(C)[C@@H](O)CC[C@@](C)(C(=O)O)[C@H]1C[C@@H]3O	0	0	0	0	28.7	0
CCOC(=O)C1CCCN(C(=O)c2cccc(OC(F)(F)F)c2)CC1 (stereo not drawn)	0	0	0	0	0	0
CCCCOc1ccc(C(=O)N2CCC(C)CC2)cc1	0	0	0	0	0	0
COc1ccccc1NC(=O)CSc1nc(O)c(Cc2ccccc2)c(=O)[nH]1	0	0	0	0	0	0
Cc1nn(-c2ccccc2)cc1/C=N/NC(N)=S	0	31	0	0	0	0

Compound activity deposited in PubChem by The Scripps Research Institute Molecular Screening Center.
